“And” between values parts separate entries of the source, which are not always exact repeats. Identical values can stand only once. Compounds without any hit were thinned out: in the full panel of roughly 83,000, 20% have a hit.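 Values shown are percent growth following 48 h exposure of cells in 96-well plates to a single concentration of compound; below 10 was considered active.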 The source made the active and inactive calls.
How the values were obtained:
Assay in all cases: NCI-60 one-dose screen, 48 h (100 = growth as untreated, 0 = no growth, -100 = all killed)
Details in all cases: 10 µM unless noted
[1] = tested on: NCI-H23 lung
[2] = tested on: NCI-H226 lung
[3] = tested on: NCI-H322M lung
[4] = tested on: HOP-62 NSCLC
[5] = tested on: HOP-92 NSCLC
[6] = tested on: NCI-H522 lung
[7] = tested on: 786-0 renal
[8] = tested on: COLO 205 colon
[9] = tested on: DU-145 prostate
[10] = tested on: K-562 leukemia
[11] = tested on: MALME-3M melanoma
[12] = tested on: MDA-MB-231 breast
[13] = tested on: RXF 393 renal
[14] = tested on: SF-268 CNS
[15] = tested on: SF-295 CNS
[16] = tested on: SF-539 CNS
[17] = tested on: UACC-257 melanoma
[18] = tested on: M14 melanoma
[19] = tested on: NCI-H460 lung
[20] = tested on: A549/ATCC NSCLC

Row | Structure (SMILES) | growth [1] | growth [2] | growth [3] | growth [4] | growth [5] | growth [6] | growth [7] | growth [8] | growth [9] | growth [10] | growth [11] | growth [12] | growth [13] | growth [14] | growth [15] | growth [16] | growth [17] | growth [18] | growth [19] | growth [20]
1 | CC1CCCC(=O)O1 (stereo unspecified) | 104% (inactive) and 97.1% (inactive) | 93.3% (inactive) and 101% (inactive) | 106% (inactive) | 94.3% (inactive) and 96.5% (inactive) | 91.8% (inactive) | 86.3% (inactive) and 104% (inactive) | 92.6% (inactive) and 93.3% (inactive) | 107% (inactive) and 122% (inactive) | 106% (inactive) and 107% (inactive) | 104% (inactive) and 108% (inactive) | 104% (inactive) | 103% (inactive) and 111% (inactive) | 101% (inactive) and 112% (inactive) | 102% (inactive) and 111% (inactive) | 99.5% (inactive) and 102% (inactive) | 100% (inactive) and 94.7% (inactive) | 104% (inactive) and 98.9% (inactive) | 101% (inactive) and 105% (inactive) |  | 
2 | COc1ccccc1/C=N\N=C(N/N=C/c1ccccc1OC)N/N=C/c1ccccc1OC | 58% (inactive) and 27.5% (inactive) | 85.7% (inactive) and 46.5% (inactive) |  | 74.8% (inactive) and 26.9% (inactive) | 68.2% (inactive) and 15.3% (inactive) | 38.6% (inactive) and 17.3% (inactive) | 74.4% (inactive) and 35.8% (inactive) | 75.6% (inactive) and 34.6% (inactive) | 71.5% (inactive) and 53.4% (inactive) | 34.1% (inactive) and 11.4% (inactive) | 52.1% (inactive) | 73.8% (inactive) and 51.3% (inactive) | 94.5% (inactive) and 60.1% (inactive) | 63.6% (inactive) and 25.6% (inactive) | 52.1% (inactive) | 83.7% (inactive) and 42.1% (inactive) | 90.9% (inactive) and 31% (inactive) |  | 46.3% (inactive) and 12.8% (inactive) | 61.1% (inactive) and 27.1% (inactive)
3 | O=C(O)CSCc1nc2ccccc2[nH]1 | 95.7% (inactive) | 106% (inactive) | 117% (inactive) | 120% (inactive) |  | 104% (inactive) | 103% (inactive) |  | 111% (inactive) |  | 127% (inactive) | 98.4% (inactive) | 112% (inactive) | 99.2% (inactive) | 112% (inactive) | 103% (inactive) | 111% (inactive) | 97.4% (inactive) |  | 110% (inactive)
4 | Cc1n[nH]c(=O)n(/N=C\c2c[nH]c3ccccc23)c1=O | 102% (inactive) | 103% (inactive) |  | 96.1% (inactive) | 84.2% (inactive) | 94.1% (inactive) | 123% (inactive) | 104% (inactive) | 118% (inactive) | 93.7% (inactive) | 97% (inactive) | 123% (inactive) | 96.3% (inactive) | 99.6% (inactive) | 102% (inactive) | 104% (inactive) | 104% (inactive) | 121% (inactive) | 107% (inactive) | 93.1% (inactive)
5 | Cc1ncsc1CCO | 96% (inactive) and 94.8% (inactive) | 95.8% (inactive) and 103% (inactive) | 126% (inactive) and 89.4% (inactive) | 103% (inactive) and 106% (inactive) | 91.2% (inactive) and 97.8% (inactive) | 94.5% (inactive) and 85.9% (inactive) | 105% (inactive) and 96.9% (inactive) | 118% (inactive) and 116% (inactive) | 112% (inactive) and 105% (inactive) | 103% (inactive) and 108% (inactive) | 118% (inactive) and 86.2% (inactive) | 103% (inactive) and 105% (inactive) | 99% (inactive) and 133% (inactive) | 101% (inactive) and 94.3% (inactive) | 101% (inactive) and 100% (inactive) | 111% (inactive) and 99.6% (inactive) | 106% (inactive) and 92.9% (inactive) | 107% (inactive) and 95.3% (inactive) |  | 96.2% (inactive) and 92.5% (inactive)
6 | CC1=C[C@H]2c3c(c(O)c(O)c4oc5cc(O)cc(O)c5c(=O)c34)[C@H](c3cc(O)c(O)c4oc5cc(O)cc(O)c5c(=O)c34)[C@H]2C(C)(C)C1 | -5.6% (active) and -52.4% (active) | 2.7% (active) and -31.2% (active) |  | -16.2% (active) | -8.6% (active) and -43.8% (active) | -50.7% (active) and -52.7% (active) | -18.9% (active) and -42.3% (active) | -44.6% (active) | 22.6% (inactive) and -4.25% (active) | 2.32% (active) | 10.8% (inactive) and -30.5% (active) | -7.38% (active) and -58.3% (active) | -4.11% (active) | 10.3% (inactive) and -12.3% (active) | -47.5% (active) and -27.1% (active) | -33.5% (active) and -26.5% (active) | 21% (inactive) and 0.565% (active) | -9.96% (active) and -19.6% (active) | -41.5% (active) and -57.7% (active) | -10% (active) and -37.5% (active)
7 | Cc1nnc(NC/C=C/c2ccccc2)s1 | 98.5% (inactive) and 2.04% (active) | 106% (inactive) and 102% (inactive) | 88.5% (inactive) and 112% (inactive) | 88.7% (inactive) and 111% (inactive) | 91.3% (inactive) and 91.5% (inactive) | 112% (inactive) | 100% (inactive) and 102% (inactive) | 110% (inactive) and 113% (inactive) | 104% (inactive) and 106% (inactive) | 87.9% (inactive) and 94.2% (inactive) | 99.6% (inactive) | 105% (inactive) and 120% (inactive) | 102% (inactive) | 102% (inactive) and 97.3% (inactive) | 99.7% (inactive) | 109% (inactive) and 101% (inactive) | 96.9% (inactive) | 101% (inactive) and 104% (inactive) |  | 101% (inactive)
8 | CCOc1ccc2cc(-c3nn(CC4CCNCC4)c4ncnc(N)c34)ccc2c1 | 77.5% (inactive) and 55.6% (inactive) | 67.5% (inactive) and 52.5% (inactive) |  | 83.2% (inactive) and 64.9% (inactive) | 72.5% (inactive) and 26.5% (inactive) | 86.5% (inactive) and 81.4% (inactive) | 91.4% (inactive) and 36% (inactive) | 93% (inactive) and 15.3% (inactive) | 108% (inactive) and 57.5% (inactive) | 59.3% (inactive) and -8.9% (active) | 73.7% (inactive) and -54.7% (active) | 86.5% (inactive) and 15.6% (inactive) | 55.4% (inactive) and 18% (inactive) | 80.6% (inactive) and 41.1% (inactive) | 108% (inactive) and 74.5% (inactive) | 77.4% (inactive) and 40.2% (inactive) | -52.9% (active) |  | 96.7% (inactive) and 49.7% (inactive) | 85% (inactive) and 59% (inactive)
9 | O=C1c2ccccc2C(=O)c2c(NCCNCCO)ccc(NCCNCCO)c21 | -70.8% (active) and 25.8% (inactive) and 29.5% (inactive) | -56.8% (active) and -20.6% (active) and -27.1% (active) |  | -20.4% (active) and 3.59% (active) and 9.04% (active) | -7.34% (active) and -5.98% (active) | -86.2% (active) and -57.7% (active) and -56.1% (active) | 0.75% (active) and 23.8% (inactive) and 25.2% (inactive) | -51.3% (active) and 20.9% (inactive) and 30.2% (inactive) | -41.7% (active) and 24.3% (inactive) and 14% (inactive) | 135% (inactive) and 24.8% (inactive) and 7.96% (active) | -15.3% (active) and 45.8% (inactive) and 46.7% (inactive) | -6.87% (active) and 11.3% (inactive) and 12.1% (inactive) | 0.645% (active) | -16.6% (active) and 4.52% (active) and -6.95% (active) | -21.5% (active) and 7.17% (active) | -17% (active) and 29.6% (inactive) and 19.9% (inactive) | 72.2% (inactive) and 89.1% (inactive) and 82.5% (inactive) | 10.7% (inactive) and 47.4% (inactive) and 33.9% (inactive) | 1.72% (active) and 5.39% (active) and 5.06% (active) | 14.3% (inactive) and 1.64% (active)
10 | NCCSC(C[N+](=O)[O-])c1ccccc1Cl (stereo unspecified) | 95.6% (inactive) | 99.1% (inactive) | 91.7% (inactive) | 106% (inactive) | 102% (inactive) | 66.6% (inactive) | 101% (inactive) | 99.2% (inactive) | 37.6% (inactive) | -48.3% (active) | 98.8% (inactive) | 115% (inactive) | 11% (inactive) | 84.8% (inactive) | 101% (inactive) | 94.6% (inactive) | -3.93% (active) | 74.4% (inactive) |  | 
11 | O=C(CCc1ccc(O)cc1)N/N=C/c1cc(Br)ccc1O | 61.4% (inactive) | 95.1% (inactive) | 38.9% (inactive) | 62.7% (inactive) | 80.7% (inactive) | 77.5% (inactive) | 42% (inactive) | 92% (inactive) | 63.2% (inactive) | 15.4% (inactive) | 87.1% (inactive) | 59.7% (inactive) | 76.6% (inactive) | 48.3% (inactive) |  | 39.9% (inactive) | 55.5% (inactive) | 39.9% (inactive) |  | 47.6% (inactive)

From PubChem BioAssay (NCI)
